We go through 37 compounds from article PMC5540273 (PLoS ONE, 2017).

The structures appear in SMILES notation.
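Further: KINOMEscan kinase panel screen.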

In the first test the test system is T1, MLCK.
T1 construct: gene MYLK3
Particulars: concentration: 1 μM,replicates: in singlicate; n = 1.
With `C[C@@H](Oc1cc(-n2cnc3cc(-c4ccncc4)ccc32)sc1C(N)=O)c1ccccc1Cl` [GSK479719], the “%Inh” value worked out at 0%.
On the same count and under the same terms, as for `COc1cc2c(Nc3ccc(NC(=O)c4ccccc4)cc3)ncnc2cc1OCCCN1CCOCC1` [GSK301329], the figure is 0%.
As to `Cc1cccc(-c2nc(Nc3ccncc3)c3sccc3n2)n1` [GW869641], the “%Inh” value is recorded as 10%.
Same read-out and setting: as for `Cl.Cl.NC[C@H](CC1CCCCC1)NC(=O)c1ccc(-c2ccnc3[nH]ccc23)s1` [GSK1581428], the figure is 74%.
On the same count and under the same terms, the same measure for `Cc1ccc(Nc2ccnc(Nc3ccc4c(c3)CS(=O)(=O)C4)n2)cc1O.Cl` [GW579362]: 0%; for `CCOC(=O)N1CCC(n2cnc(-c3ccc(F)cc3)c2-c2ccnc(N)n2)CC1` [SB-219952]: 0%.
Take `CS(=O)(=O)c1cccc(CNc2nc(Nc3ccc4c(c3)[C@@H]3C[C@@H]4CNC3=O)ncc2C(F)(F)F)c1`: the “%Inh” value was 15%.
Take `O=C(Nc1ccc(Oc2ccc3nc(NC(=O)C4CC4)cn3n2)c(F)c1)c1cccn(-c2ccccc2)c1=O`: the “%Inh” value was 0%.
Still for that read-out and setting: the same measure for `Cc1ccc(C(=O)Nc2ccc(Oc3ccc4nc(NC(=O)C5CC5)cn4c3)c(F)c2)c(=O)n1-c1ccccc1`: 0%.
For the compound `CCN1CCN(CCCC(=O)Nc2n[nH]c3nc(-c4ccc(O)cc4)c(Br)cc23)CC1` [SB-731579], the “%Inh” value stood at 39%.
Same read-out and setting: the same measure for `COC(=O)c1cccc(NC(=O)NC2CCN(c3ccnc(Nc4cc(OC)c(OC)c(OC)c4)n3)C2)c1` (centres unmarked) [GSK1379767]: 12%; for `Cn1cc(-c2cccc3c(N)c(C(N)=O)nnc23)cn1`: 0%.
Still for that read-out and setting: the same measure for `Cn1ccc2ncnc(Oc3ccc(NC(=O)Nc4cccc(C(F)(F)F)c4)c(F)c3)c21`: 0%.
Regarding `COc1cc(Nc2nccc(N3CCC(NC(=O)c4cccc(C#N)c4)C3)n2)cc(OC)c1OC` (centres unmarked) [GSK1379751], the “%Inh” value is 0%.
`c1ccc(Oc2ccc(Nc3ccnc4ccc(-c5ccccn5)cc34)cc2)cc1` [GW407034]: the “%Inh” value was found to be 13%.
`C[C@@H](Oc1cc(-n2cnc3cc(-c4cnn(C)c4)ccc32)sc1C(N)=O)c1ccccc1Cl` [GSK580432]: the “%Inh” value stood at 10%.
Same read-out and setting: the same measure for `FC(F)(F)c1cc(Br)cc(Nc2nccc(-c3cnn4ncccc34)n2)c1` [GW810578]: 32%; for `COc1cccc(CNC(=O)NC2CCN(c3ccnc(Nc4cc(OC)c(OC)c(OC)c4)n3)C2)c1` (centres unmarked) [GSK1379765]: 6%; for `Cc1n[nH]c2cc(Nc3ccnc(Nc4cccc(CN5CCOCC5)c4)n3)ccc12` [GW682569]: 0%.
The same measure, in the same setting: the same measure for `O=C(NCC1CC1)c1ccc(-c2cc(C(=O)NC3CC3)ccc2F)cc1` [GW810445]: 0%; for `Cc1nnc(-c2ccc3occ(-c4ccc(S(C)=O)cc4)c3n2)o1` (centres unmarked): 0%; for `COC(=O)c1cccc(NC(=O)NC2CCN(c3ccnc(NCc4ccc(F)cc4)n3)CC2)c1` [GSK1379860]: 0%.
On to `Cc1cccc2c(-c3ccncc3)c(-c3ccc(F)cc3)nn12.Cl` [GW461487], for which the “%Inh” value came out at 0%.
On the same count and under the same terms, as for `O=C(Nc1n[nH]c2cc(-c3ccco3)ccc12)C1CC1` [SB-737447], the figure is 78%; as for `CN(c1ccccc1CNc1nc(Nc2ccc3c(c2)CC(=O)N3)ncc1C(F)(F)F)S(C)(=O)=O`, 43%; as for `CC(=O)Nc1nc2cnc(Nc3cc(NC(=O)c4cccc(CC(C)(C)C#N)c4)ccc3C)nc2s1`, 0%.
On the same count and under the same terms, as for `COc1ccc(Nc2nccc(N3CCC(NC(=O)c4cccc(C#N)c4)C3)n2)cc1` (centres unmarked) [GSK1379730], the figure is 3%; as for `CS(=O)c1ccc(-c2coc3ccc(-c4n[nH]c(=O)o4)cc23)cc1` (centres unmarked), 32%.
On the same count and under the same terms, the same measure for `CS(=O)(=O)Nc1ccc(-c2ccnc3[nH]ccc23)cc1` [GSK993273]: 15%.
`Cn1ccc2ncnc(Oc3ccc(NC(=O)Nc4cnn(C(C)(C)C)c4)c(Cl)c3)c21`: the “%Inh” value worked out at 0%.
On the same count and under the same terms, the same measure for `Cl.c1ccc(Oc2ccc(Nc3ccnc4cc(-c5ccc(CN6CCNCC6)o5)ccc34)cc2)nc1` [GW567142]: 4%.
Regarding `CSc1nccc(-c2c(-c3ccc(F)cc3)ncn2CCCN2CCOCC2)n1.Cl` [SB-217146], the “%Inh” value amounted to 0%.
In the case of `C[C@@H](Oc1cc(-n2cnc3ccc(-c4ccncc4)cc32)sc1C(N)=O)c1ccccc1Cl` [GSK483724], the “%Inh” value worked out at 32%.
On the same count and under the same terms, as for `Nc1nccc(-c2ccc3c(N)n[nH]c3c2)n1` [GSK1034945], the figure is 96.1%.
As for `CC(C(=O)NC1CCN(c2ccnc(Nc3ccc(F)cc3)n2)C1)c1ccc(Cl)cc1` (centres unmarked) [GSK1379713], the “%Inh” value is given as 0%.
On to `C[C@@H]1CCN(C(=O)N2CCCC2)C[C@@H]1N(C)c1ncnc2[nH]ccc12`, for which the “%Inh” value came to 0%.
Still for that read-out and setting: the same measure for `NC(=O)c1ccc(-c2cc3ncnc(SCC(=O)O)c3s2)cc1`: 12%.

Another test deals with T2, MLK1.
T2 construct: gene MAP3K9
Particulars: concentration: 1 μM,replicates: in singlicate; n = 1.
For the compound `C[C@@H](Oc1cc(-n2cnc3cc(-c4ccncc4)ccc32)sc1C(N)=O)c1ccccc1Cl` [GSK479719], the “%Inh” value was determined as 61%.
With `COc1cc2c(Nc3ccc(NC(=O)c4ccccc4)cc3)ncnc2cc1OCCCN1CCOCC1` [GSK301329], the “%Inh” value is on record as 0%.
`Cc1cccc(-c2nc(Nc3ccncc3)c3sccc3n2)n1` [GW869641]: the “%Inh” value is 3%.
On to `Cl.Cl.NC[C@H](CC1CCCCC1)NC(=O)c1ccc(-c2ccnc3[nH]ccc23)s1` [GSK1581428], for which the “%Inh” value worked out at 5%.
As to `Cc1ccc(Nc2ccnc(Nc3ccc4c(c3)CS(=O)(=O)C4)n2)cc1O.Cl` [GW579362], the “%Inh” value turned out to be 94.2%.
Regarding `CCOC(=O)N1CCC(n2cnc(-c3ccc(F)cc3)c2-c2ccnc(N)n2)CC1` [SB-219952], the “%Inh” value is on record as 4%.
With `CS(=O)(=O)c1cccc(CNc2nc(Nc3ccc4c(c3)[C@@H]3C[C@@H]4CNC3=O)ncc2C(F)(F)F)c1`, the “%Inh” value came to 99.8%.
`O=C(Nc1ccc(Oc2ccc3nc(NC(=O)C4CC4)cn3n2)c(F)c1)c1cccn(-c2ccccc2)c1=O`: the “%Inh” value is 19%.
In the case of `Cc1ccc(C(=O)Nc2ccc(Oc3ccc4nc(NC(=O)C5CC5)cn4c3)c(F)c2)c(=O)n1-c1ccccc1`, the “%Inh” value was 80%.
On the same count and under the same terms, the same measure for `CCN1CCN(CCCC(=O)Nc2n[nH]c3nc(-c4ccc(O)cc4)c(Br)cc23)CC1` [SB-731579]: 0%; for `COC(=O)c1cccc(NC(=O)NC2CCN(c3ccnc(Nc4cc(OC)c(OC)c(OC)c4)n3)C2)c1` (centres unmarked) [GSK1379767]: 33%; for `Cn1cc(-c2cccc3c(N)c(C(N)=O)nnc23)cn1`: 8%.
The same measure, in the same setting: the same measure for `Cn1ccc2ncnc(Oc3ccc(NC(=O)Nc4cccc(C(F)(F)F)c4)c(F)c3)c21`: 21%.
Same read-out and setting: the same measure for `COc1cc(Nc2nccc(N3CCC(NC(=O)c4cccc(C#N)c4)C3)n2)cc(OC)c1OC` (centres unmarked) [GSK1379751]: 52%.
As for `c1ccc(Oc2ccc(Nc3ccnc4ccc(-c5ccccn5)cc34)cc2)cc1` [GW407034], the “%Inh” value came to 1%.
With `C[C@@H](Oc1cc(-n2cnc3cc(-c4cnn(C)c4)ccc32)sc1C(N)=O)c1ccccc1Cl` [GSK580432], the “%Inh” value was found to be 57%.
On the same count and under the same terms, as for `FC(F)(F)c1cc(Br)cc(Nc2nccc(-c3cnn4ncccc34)n2)c1` [GW810578], the figure is 0%; as for `COc1cccc(CNC(=O)NC2CCN(c3ccnc(Nc4cc(OC)c(OC)c(OC)c4)n3)C2)c1` (centres unmarked) [GSK1379765], 25%; as for `Cc1n[nH]c2cc(Nc3ccnc(Nc4cccc(CN5CCOCC5)c4)n3)ccc12` [GW682569], 89%.
Same read-out and setting: as for `O=C(NCC1CC1)c1ccc(-c2cc(C(=O)NC3CC3)ccc2F)cc1` [GW810445], the figure is 7%; as for `Cc1nnc(-c2ccc3occ(-c4ccc(S(C)=O)cc4)c3n2)o1` (centres unmarked), 0%.
For the compound `COC(=O)c1cccc(NC(=O)NC2CCN(c3ccnc(NCc4ccc(F)cc4)n3)CC2)c1` [GSK1379860], the “%Inh” value is reported as 0%.
As to `Cc1cccc2c(-c3ccncc3)c(-c3ccc(F)cc3)nn12.Cl` [GW461487], the “%Inh” value worked out at 0%.
`O=C(Nc1n[nH]c2cc(-c3ccco3)ccc12)C1CC1` [SB-737447]: the “%Inh” value is recorded as 0%.
Same read-out and setting: as for `CN(c1ccccc1CNc1nc(Nc2ccc3c(c2)CC(=O)N3)ncc1C(F)(F)F)S(C)(=O)=O`, the figure is 95.4%; as for `CC(=O)Nc1nc2cnc(Nc3cc(NC(=O)c4cccc(CC(C)(C)C#N)c4)ccc3C)nc2s1`, 0%; as for `COc1ccc(Nc2nccc(N3CCC(NC(=O)c4cccc(C#N)c4)C3)n2)cc1` (centres unmarked) [GSK1379730], 1%.
Take `CS(=O)c1ccc(-c2coc3ccc(-c4n[nH]c(=O)o4)cc23)cc1` (centres unmarked): the “%Inh” value is 9%.
Same read-out and setting: as for `CS(=O)(=O)Nc1ccc(-c2ccnc3[nH]ccc23)cc1` [GSK993273], the figure is 4%; as for `Cn1ccc2ncnc(Oc3ccc(NC(=O)Nc4cnn(C(C)(C)C)c4)c(Cl)c3)c21`, 30%.
As for `Cl.c1ccc(Oc2ccc(Nc3ccnc4cc(-c5ccc(CN6CCNCC6)o5)ccc34)cc2)nc1` [GW567142], the “%Inh” value was 0%.
The same measure, in the same setting: as for `CSc1nccc(-c2c(-c3ccc(F)cc3)ncn2CCCN2CCOCC2)n1.Cl` [SB-217146], the figure is 0%; as for `C[C@@H](Oc1cc(-n2cnc3ccc(-c4ccncc4)cc32)sc1C(N)=O)c1ccccc1Cl` [GSK483724], 0%.
Same read-out and setting: as for `Nc1nccc(-c2ccc3c(N)n[nH]c3c2)n1` [GSK1034945], the figure is 0%; as for `CC(C(=O)NC1CCN(c2ccnc(Nc3ccc(F)cc3)n2)C1)c1ccc(Cl)cc1` (centres unmarked) [GSK1379713], 0%; as for `C[C@@H]1CCN(C(=O)N2CCCC2)C[C@@H]1N(C)c1ncnc2[nH]ccc12`, 97.4%.
With `NC(=O)c1ccc(-c2cc3ncnc(SCC(=O)O)c3s2)cc1`, the “%Inh” value came to 0%.
